From PubChem BioAssay (EPA / NIEHS)
Where “and” joins values, the source holds several entries; their conditions need not be identical. Equal values may be shown once. Some compounds were tested as several samples or in several runs, with calls that do not always agree. Calls of active or inactive are those of the source. The calls were made as follows: active = hit-call score of the fitted dose curve at least 0.9, where 1 is the maximum; inactive = score below 0.9.

Each compound was assayed on TIMP metallopeptidase inhibitor 2 (TIMP2), TIMP2 (gene 7077) (assay: BSK_KF3CT_TIMP2: BioMAP Diversity Plus: KF3CT Assay for TIMP metallopeptidase inhibitor 2 (TIMP2) Biomarker Activity (AID 2283071)). Conditions: primary human keratinocytes with fibroblasts; actives raise or lower the signal.
Procedure: BSK_KF3CT is a cell-based, multiplexed-readout assay that uses keratinocytes and foreskin fibroblasts, a human skin primary cell co-culture, with measurements taken at 24 hours after chemical dosing in a 96-well plate.BSK_KF3CT_TIMP2 is an assay component measured in the BSK_KF3CT assay. It measures TIMP-2 antibody related to regulation of gene expression using ELISA technology.Data from the assay component BSK_KF3CT_TIMP2 was analyzed into 1 assay endpoint. This assay endpoint, BSK_KF3CT_TIMP2, was analyzed with bidirectional fitting relative to DMSO as the negative control and baseline of activity. Using a type of binding reporter, gain or loss-of-signal activity can be used to understand changes in the signaling as they relate to the gene TIMP2. Furthermore, this assay endpoint can be referred to as a primary readout, because this assay has produced multiple assay endpoints where this one serves a signaling function. To generalize the intended target to other relatable targets, this assay endpoint is annotated to the protease inhibitor intended target family, where the subfamily is metalloproteinase inhibitor.
The levels of cell surface (or secreted, indicated by the prefix "s") biomarker endpoints were measured by ELISA. Overt cytotoxicity to cells in confluent adherent cultures (all systems other than the BT system) was assessed by measuring total protein levels using sulforhodamine B (SRB) staining in parallel cultures at the time of biomarker measurements, indicated as SRB endpoints. For proliferation assays for adherent cell types, individual cell types are cultured at sub-confluence and relative cell numbers quantified by SRB staining at time points optimized for each system (48 h: 3C and CASM3C systems; 72 h: BT and HDF3CGF systems; 96 h: SAg system). SRB was performed by staining cells with 0.1% SRB after fixation with 10% TCA and reading wells at 560 nm.Viability and proliferation of PBMC (T cells) was quantified by Alamar Blue reduction for the SAg and BT systems. For PBMC viability (referred to as PBMC Cytotoxicity within the assay endpoint names), cells were plated (75,000/well in a 96-well plate) and then chemical samples added for 1 h before addition of activators, SEB and TSST-1 (20 ng/mL final concentration each). Cells were incubated for 90 h. Then, Alamar Blue (20 uL/well) (Invitrogen, Cat DAL1100) was added for 6 h, and the plates were read with a fluorescence microplate reader at 546/580 nm (excitation/emission). For PBMC proliferation, cells were plated and activated as above but incubated for only 16 h prior to addition of Alamar Blue. Plates were read after 6 h.

SMILES	outcome	AC50
O=c1c2ccccc2c(=O)c2c1cc(Cl)c1[nH]c3c([nH]c12)c(Cl)cc1c(=O)c2ccccc2c(=O)c13	inactive	
c1ccc(Nc2ccc3ccccc3c2)cc1		15.8 µM (active)
CCc1cc(C)cc(CC)c1-c1c(OC(=O)C(C)(C)C)n2n(c1=O)CCOCC2		3.97 µM (active)
O=[N+]([O-])C=Cc1ccccc1		8.02 µM (active)
[Cd+2].[Cl-].[Cl-]		28.2 µM (active) and 20 µM (active)
CC(C)CCCCCCCOC(=O)c1ccccc1C(=O)OCCCCCCCC(C)C	inactive	
CC(C)(c1cc(Cl)c(O)c(Cl)c1)c1cc(Cl)c(O)c(Cl)c1		5.51 µM (active)
O=c1[nH]c(Cl)c(Cl)cc1Cl	inactive	
C=CCN(CC=C)C(=O)C(Cl)Cl	inactive	
CC(C)COP(=O)(OCC(C)C)OCC(C)C	inactive	
CCC(C)c1cc([N+](=O)[O-])cc([N+](=O)[O-])c1OC(=O)C=C(C)C (centres undefined)		21.1 µM (active)
CNC(=O)Oc1cc(C)c(SC)c(C)c1	inactive	
N#CCCCCC#N	inactive	
Clc1ccc(-c2ccccc2)cc1	inactive	
CC1(C)[C@H](C(=O)O[C@H](C#N)c2cccc(Oc3ccccc3)c2)[C@@H]1C=C(Br)Br	inactive	0.298 µM (active)
O=P1(NCCCl)OCCCN1CCCl (centres undefined)	inactive	
Cc1ccc(OP(=O)(Oc2ccc(C)cc2)Oc2ccc(C)cc2)cc1 (tested in a mixture with another compound)		5.39 µM (active)
CC(C)CCCCCCCOP(=O)(Oc1ccccc1)Oc1ccccc1		16.1 µM (active)
CC(C)(C)C(=O)CCl	inactive	

SMILES	outcome	AC50
CCCOC(=O)c1ccccc1C(=O)OCCC	inactive	
COC(C)(C)CCC[C@H](C)C/C=C/C(C)=C/C(=O)OC(C)C		9.64 µM (active)
CC(=O)/C=C/c1ccccc1	inactive	
COCC(=O)N(c1c(C)cccc1C)N1CCOC1=O	inactive	
O=C(O)CCCc1ccc(N(CCCl)CCCl)cc1		30.6 µM (active) and 32.6 µM (active)
COc1ccc(CO)cc1	inactive	
Oc1cc(Cl)ccc1Cl	inactive	
O=C1C=CC(=O)C=C1		28.7 µM (active) and 12.4 µM (active)
O=S(=O)(c1ccccc1)c1ccccc1	inactive	
C=CC(=O)OCC(CC)CCCC (centres undefined)	inactive	
O=C1C(Cl)=C(Cl)C(=O)C(Cl)=C1Cl		12.1 µM (active)
Nc1ccc(-c2ccc(N)c(N)c2)cc1N		20 µM (active)
CC(C)(C)C(O)C(Oc1ccc(-c2ccccc2)cc1)n1cncn1 (centres undefined)		20 µM (active)
CCCCCCCCCCCC#N	inactive	
O=[N+]([O-])O	inactive	
O=C(CCl)c1ccccc1		36.4 µM (active)
CCCC[N+](CCCC)(CCCC)CCCC	inactive	
Oc1ccc(C2(c3ccc(O)cc3)c3ccccc3-c3ccccc32)cc1		5.37 µM (active) and 5.43 µM (active)
O=[N+]([O-])c1ccc(Cl)cc1	inactive	
